Results from ChEMBL document CHEMBL3988442, “University of Dundee, Small-Polar-MMV Screening Library” (2021).
For some assays here: Results with a measured potency or affinity are listed apart.

Tests used:
Parameters in all cases: scale not given: direction of the effect not stated beside the values
[1] = molecular target: Protein translocase subunit SecA (Escherichia coli (strain K12)) (UniProt P10408); test: Assay to Identify E. coli SecA ATPase Inhibitors; format: functional; conditions: 30 µM
Sequence of Protein translocase subunit SecA (Escherichia coli (strain K12)) (P10408 whole entry): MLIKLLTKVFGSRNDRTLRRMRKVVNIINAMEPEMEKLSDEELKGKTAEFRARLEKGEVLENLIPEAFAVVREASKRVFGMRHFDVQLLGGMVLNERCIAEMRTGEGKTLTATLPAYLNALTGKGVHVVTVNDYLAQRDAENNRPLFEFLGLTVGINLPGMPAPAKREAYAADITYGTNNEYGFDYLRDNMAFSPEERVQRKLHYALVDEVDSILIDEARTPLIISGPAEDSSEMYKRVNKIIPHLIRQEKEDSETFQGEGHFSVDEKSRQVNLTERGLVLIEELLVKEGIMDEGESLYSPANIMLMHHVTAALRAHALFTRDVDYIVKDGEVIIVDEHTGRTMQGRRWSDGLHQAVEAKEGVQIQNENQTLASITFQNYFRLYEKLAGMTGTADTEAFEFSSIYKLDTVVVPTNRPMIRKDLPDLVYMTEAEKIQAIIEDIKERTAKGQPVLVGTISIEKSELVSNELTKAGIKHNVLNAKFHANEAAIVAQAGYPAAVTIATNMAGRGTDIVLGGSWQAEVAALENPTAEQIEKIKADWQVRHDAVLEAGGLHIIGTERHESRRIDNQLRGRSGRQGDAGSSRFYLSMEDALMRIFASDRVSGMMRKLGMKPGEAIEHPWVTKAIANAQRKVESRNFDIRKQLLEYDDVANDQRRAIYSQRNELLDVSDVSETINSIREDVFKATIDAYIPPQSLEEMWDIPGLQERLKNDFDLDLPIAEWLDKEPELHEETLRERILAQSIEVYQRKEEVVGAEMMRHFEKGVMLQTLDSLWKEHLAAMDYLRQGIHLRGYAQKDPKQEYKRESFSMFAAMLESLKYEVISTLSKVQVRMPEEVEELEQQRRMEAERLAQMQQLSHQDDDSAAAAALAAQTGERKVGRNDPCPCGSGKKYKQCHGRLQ

[2] = molecular target: T1, Ubiquitin-activating enzyme e1, putative (Leishmania donovani (strain BPK282A1)) (UniProt E9BSI1); test: Leishmania donovani Ubiquitin Activating Enzyme (LdE1); format: functional; conditions: 30 µM
T1 sequence (whole entry): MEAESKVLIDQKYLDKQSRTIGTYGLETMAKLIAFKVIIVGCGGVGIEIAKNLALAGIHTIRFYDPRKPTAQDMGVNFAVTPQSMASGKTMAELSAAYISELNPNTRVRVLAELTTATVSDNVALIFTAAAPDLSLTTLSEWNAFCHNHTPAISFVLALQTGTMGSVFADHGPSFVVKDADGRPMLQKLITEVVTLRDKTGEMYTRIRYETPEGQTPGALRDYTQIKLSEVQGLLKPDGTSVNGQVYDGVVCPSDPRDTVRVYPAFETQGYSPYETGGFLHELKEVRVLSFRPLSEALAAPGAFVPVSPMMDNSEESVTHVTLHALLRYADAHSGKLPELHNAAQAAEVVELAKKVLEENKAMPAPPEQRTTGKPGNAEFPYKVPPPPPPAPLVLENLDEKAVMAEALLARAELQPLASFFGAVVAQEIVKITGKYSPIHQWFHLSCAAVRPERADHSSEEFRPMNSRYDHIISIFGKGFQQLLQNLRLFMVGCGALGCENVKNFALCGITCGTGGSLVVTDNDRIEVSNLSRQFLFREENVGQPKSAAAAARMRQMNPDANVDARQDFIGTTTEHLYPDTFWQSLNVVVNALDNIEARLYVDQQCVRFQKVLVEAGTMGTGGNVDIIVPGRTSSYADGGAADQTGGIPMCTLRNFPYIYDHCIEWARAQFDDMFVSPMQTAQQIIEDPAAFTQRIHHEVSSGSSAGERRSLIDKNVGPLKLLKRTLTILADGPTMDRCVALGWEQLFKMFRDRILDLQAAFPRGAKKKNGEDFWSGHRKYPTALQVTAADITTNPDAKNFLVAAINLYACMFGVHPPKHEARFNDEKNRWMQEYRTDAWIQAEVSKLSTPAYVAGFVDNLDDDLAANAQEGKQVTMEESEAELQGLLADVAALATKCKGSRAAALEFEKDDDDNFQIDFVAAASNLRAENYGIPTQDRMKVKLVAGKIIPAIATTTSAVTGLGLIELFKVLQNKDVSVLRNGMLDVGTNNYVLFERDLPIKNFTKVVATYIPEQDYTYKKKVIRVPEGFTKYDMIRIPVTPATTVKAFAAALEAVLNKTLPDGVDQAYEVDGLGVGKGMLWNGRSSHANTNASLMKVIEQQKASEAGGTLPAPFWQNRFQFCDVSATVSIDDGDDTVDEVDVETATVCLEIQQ

[3] = molecular target: AMP-activated protein kinase, AMPK (Homo sapiens) (UniProt P54646+O43741+P54619+Q9UGJ0+Q9Y478+Q13131+Q9UGI9); test: AMP-dependent Kinase enzyme assay. An in vitro enzyme assay that detects ADP turnover that is directly proportional to AMPK activity. This uses naive AMPK that is activated during the assay with MK-8722; format: functional; conditions: 30 µM
[4] = molecular target: Sialic acid-binding Ig-like lectin 9 (Homo sapiens) (UniProt Q9Y336); test: Hs-Siglec9 ALPHAscreen SOP 20170721; conditions: 10 µM
Sequence of Sialic acid-binding Ig-like lectin 9 (Homo sapiens) (Q9Y336 whole entry): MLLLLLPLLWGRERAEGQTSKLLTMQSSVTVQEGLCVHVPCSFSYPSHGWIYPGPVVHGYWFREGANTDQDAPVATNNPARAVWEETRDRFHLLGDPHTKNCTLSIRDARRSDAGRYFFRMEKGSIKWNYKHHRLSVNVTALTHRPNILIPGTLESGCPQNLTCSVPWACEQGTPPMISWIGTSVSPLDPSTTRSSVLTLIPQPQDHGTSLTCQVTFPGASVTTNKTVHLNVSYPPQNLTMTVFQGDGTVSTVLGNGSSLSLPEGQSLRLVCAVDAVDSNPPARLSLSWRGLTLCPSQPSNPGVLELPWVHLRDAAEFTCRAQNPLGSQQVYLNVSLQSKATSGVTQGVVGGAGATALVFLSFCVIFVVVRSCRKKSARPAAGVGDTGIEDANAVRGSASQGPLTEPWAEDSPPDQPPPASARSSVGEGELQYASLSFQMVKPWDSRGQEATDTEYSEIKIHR

Trypanosoma cruzi = test: Trypanosoma cruzi phosphomannomutase and mannose-1-phosphate guanylyltransferase assay; format: functional; conditions: 10 µM
[5] = molecular target: T2, Arginase-2, mitochondrial (Homo sapiens) (UniProt P78540); test: in vitro enzyme assay to detect the production of urea directly proportional to the activity of Arginase II; format: functional; conditions: 33.3 µM; also: in the data most compounds retested in dose-response had high values
T2 sequence (whole entry): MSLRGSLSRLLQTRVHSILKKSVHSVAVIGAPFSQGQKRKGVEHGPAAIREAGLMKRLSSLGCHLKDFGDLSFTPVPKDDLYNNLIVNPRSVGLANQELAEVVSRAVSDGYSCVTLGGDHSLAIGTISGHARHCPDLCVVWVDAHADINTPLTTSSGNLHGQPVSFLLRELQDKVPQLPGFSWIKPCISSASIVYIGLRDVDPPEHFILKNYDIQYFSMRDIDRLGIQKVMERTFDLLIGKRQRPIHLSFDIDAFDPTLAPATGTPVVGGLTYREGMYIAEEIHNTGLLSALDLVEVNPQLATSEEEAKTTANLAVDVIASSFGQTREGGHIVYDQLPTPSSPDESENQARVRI

[6] = molecular target: T3, Proteasome subunit beta (Trypanosoma cruzi) (UniProt O96673); test: Trypanosoma cruzi proteasome chymotrypsin-like activity (TcProtChymo) assay.; also: in the data most compounds retested in dose-response had high values; format: functional; conditions: 9.37 µM
T3 sequence (whole entry): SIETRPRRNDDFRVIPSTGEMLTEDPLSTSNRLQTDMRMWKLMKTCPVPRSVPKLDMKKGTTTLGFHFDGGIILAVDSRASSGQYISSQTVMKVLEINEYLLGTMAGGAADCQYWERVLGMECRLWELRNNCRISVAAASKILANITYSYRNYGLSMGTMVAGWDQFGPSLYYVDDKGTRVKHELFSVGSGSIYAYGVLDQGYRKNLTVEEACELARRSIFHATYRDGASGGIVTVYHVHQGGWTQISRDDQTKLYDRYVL

Homo sapiens = species: Homo sapiens; test: To identify inhibition of the IFN signalling (Jak-Stat) pathway via expression of an eGFP reporter gene under the control of an IFN-stimulated response element (ISRE) containing MxA promoter.; format: functional; conditions: 30 µM
[7] = molecular target: T4, Tyrosyl-tRNA synthetase, putative (Trypanosoma cruzi (strain CL Brener)) (UniProt Q4DSP6); test: Trypanosoma cruzi tyrosyl tRNA synthetase (TcYRS) _High Tyrosine SOP; format: functional; conditions: 30 µM; also: in the data most compounds retested in dose-response had high values
T4 sequence (whole entry): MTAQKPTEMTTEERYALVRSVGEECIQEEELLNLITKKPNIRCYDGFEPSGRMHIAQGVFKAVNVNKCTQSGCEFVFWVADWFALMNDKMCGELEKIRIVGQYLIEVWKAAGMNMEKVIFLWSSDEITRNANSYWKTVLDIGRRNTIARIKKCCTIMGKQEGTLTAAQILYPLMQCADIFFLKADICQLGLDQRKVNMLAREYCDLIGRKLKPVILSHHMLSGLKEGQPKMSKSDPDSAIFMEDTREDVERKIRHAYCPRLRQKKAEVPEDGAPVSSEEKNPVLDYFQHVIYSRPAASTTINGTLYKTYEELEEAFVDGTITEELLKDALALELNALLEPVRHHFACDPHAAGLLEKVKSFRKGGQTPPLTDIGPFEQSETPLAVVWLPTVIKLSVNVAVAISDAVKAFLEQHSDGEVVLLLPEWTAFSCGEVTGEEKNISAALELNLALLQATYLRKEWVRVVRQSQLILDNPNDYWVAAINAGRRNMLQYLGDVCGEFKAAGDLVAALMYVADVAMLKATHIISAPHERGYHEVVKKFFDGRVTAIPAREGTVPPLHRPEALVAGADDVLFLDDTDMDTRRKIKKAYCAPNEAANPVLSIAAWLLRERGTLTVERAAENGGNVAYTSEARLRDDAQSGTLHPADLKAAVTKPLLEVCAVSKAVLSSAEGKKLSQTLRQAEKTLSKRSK

[8] = molecular target: T4, Tyrosyl-tRNA synthetase, putative (Trypanosoma cruzi (strain CL Brener)); test: Trypanosoma cruzi tyrosyl tRNA synthetase (TcYRS) SOP; format: functional; conditions: 30 µM
[9] = molecular target: Chromo domain-containing protein 1 (Saccharomyces cerevisiae (strain ATCC 204508 / S288c) (Baker's yeast)) (UniProt P32657); test: ScCHD-1 Enzyme Inhibition Assay; format: functional; conditions: 30 µM; also: in the data most compounds retested in dose-response had high values
Sequence of Chromo domain-containing protein 1 (Saccharomyces cerevisiae (strain ATCC 204508 / S288c) (Baker's yeast)) (P32657 whole entry, the tested form may be a part): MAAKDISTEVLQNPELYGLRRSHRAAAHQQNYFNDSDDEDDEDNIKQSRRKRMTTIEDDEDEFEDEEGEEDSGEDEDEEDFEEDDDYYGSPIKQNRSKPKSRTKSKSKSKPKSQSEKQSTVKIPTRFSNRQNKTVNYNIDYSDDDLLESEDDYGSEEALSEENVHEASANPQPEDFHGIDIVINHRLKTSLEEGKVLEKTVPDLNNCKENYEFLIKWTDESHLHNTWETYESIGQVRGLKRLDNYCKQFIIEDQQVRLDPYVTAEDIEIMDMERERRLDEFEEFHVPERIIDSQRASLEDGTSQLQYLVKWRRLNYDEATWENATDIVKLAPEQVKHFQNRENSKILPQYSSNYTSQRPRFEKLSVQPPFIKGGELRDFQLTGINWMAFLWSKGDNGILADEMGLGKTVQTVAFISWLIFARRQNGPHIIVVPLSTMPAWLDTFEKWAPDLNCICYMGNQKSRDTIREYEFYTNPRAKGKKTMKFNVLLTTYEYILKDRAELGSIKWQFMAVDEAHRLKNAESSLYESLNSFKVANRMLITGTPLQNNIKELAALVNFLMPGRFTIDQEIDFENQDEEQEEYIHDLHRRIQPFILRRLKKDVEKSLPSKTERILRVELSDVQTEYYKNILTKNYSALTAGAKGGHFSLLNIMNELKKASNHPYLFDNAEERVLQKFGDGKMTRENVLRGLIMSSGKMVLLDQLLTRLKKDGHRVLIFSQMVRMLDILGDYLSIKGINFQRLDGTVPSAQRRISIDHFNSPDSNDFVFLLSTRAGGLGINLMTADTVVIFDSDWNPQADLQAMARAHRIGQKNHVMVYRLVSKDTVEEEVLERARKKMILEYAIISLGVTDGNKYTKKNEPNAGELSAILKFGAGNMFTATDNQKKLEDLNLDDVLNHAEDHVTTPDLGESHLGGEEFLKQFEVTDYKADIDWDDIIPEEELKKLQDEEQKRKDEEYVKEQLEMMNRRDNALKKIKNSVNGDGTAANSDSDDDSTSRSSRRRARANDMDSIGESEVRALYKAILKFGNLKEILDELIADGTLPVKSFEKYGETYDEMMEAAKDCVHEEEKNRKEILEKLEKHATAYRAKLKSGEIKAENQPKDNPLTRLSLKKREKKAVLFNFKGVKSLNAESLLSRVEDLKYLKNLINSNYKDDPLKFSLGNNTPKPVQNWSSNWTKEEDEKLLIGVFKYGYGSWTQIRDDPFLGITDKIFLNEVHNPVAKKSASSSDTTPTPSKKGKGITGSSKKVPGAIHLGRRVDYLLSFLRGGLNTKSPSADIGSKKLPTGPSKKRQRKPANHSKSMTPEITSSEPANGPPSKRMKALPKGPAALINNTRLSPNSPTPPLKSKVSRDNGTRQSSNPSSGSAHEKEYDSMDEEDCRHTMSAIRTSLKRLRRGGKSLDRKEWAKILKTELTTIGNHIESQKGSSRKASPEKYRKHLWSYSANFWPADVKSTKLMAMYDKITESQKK

Structure (SMILES) | Percent Effect [1] | Percent Effect [2] | Percent Effect [3] | Percent Effect [4] | Percent Effect (Trypanosoma cruzi) | Percent Effect [5] | Percent Effect [6] | Percent Effect (Homo sapiens) | Percent Effect [7] | Percent Effect [8] | Percent Effect [9]
COc1cccc(N2CCN(CC(O)c3ccc(C)cc3)CC2)c1 (configuration not stated) | -1.61% | 21.1% | -2.12% | -9.96% | 0.292% | 0% | 17% | 3.85% | 5.32% | 20.8% | 21%
Cc1cnn(CCNCc2csc(-c3cccs3)n2)c1 | -2.47% | -2.63% | 5.67% | 8% | -0.564% | -1.92% | 13.7% | 0.0858% | -3.43% | 0% | 6.81%
Cc1nc(C)n(C2CCCN(C(=O)Cc3n[nH]c4ccccc34)C2)n1 (configuration not stated) | -5.17% | -2.6% | 5.72% | 7.39% | 1.69% | -7.47% | 4.56% | 5.91% | 5.83% | 14.6% | -7.79%
COc1ccccc1CN(C)c1nccc(-c2cn(C)nc2C)n1 | -1.09% | 5.33% | 2.11% | 8.22% | 4.58% | 24% | 16% | 34.9% | 6.01% | 16.1% | -5.41%
CCc1c(C(=O)N2CCCN(C(C)=O)CC2)cnn1C(C)(C)C | -5.01% | 23.7% | -6.43% | 9.75% | 3.27% | 1.08% | 6.68% | -2.15% | 7.39% | 25.9% | -9.24%
CC(NC(N)=O)C(=O)N1CCCN(Cc2nccn2C(C)C)CC1 (configuration not stated) | -1.61% | 1.27% | 7.49% | 0.743% | -1.13% | -4.09% | 2.74% | -2.71% | 0% | 2.53% | -3.12%
CC(C)n1ncc2c1NC(=O)CC21C(=O)Nc2c(Cl)cc(Cl)cc21 (configuration not stated) | -1.94% | 6.67% | 3.17% | 6.18% | -0.197% | -9.33% | 1.29% | 13.3% | 2.12% | 10.3% | -4.48%
COc1ncc(NC(=O)Nc2cc(C)ccc2OC)cn1 | -9.27% | 15.6% | -6.73% | -2.77% | 9.57% | 0.645% | 15.3% | 10.7% | 3.17% | 11.5% | -7.83%
CCn1c(CN(C)C)nnc1C1CCN(Cc2ccccc2)CC1 | -0.0485% | 10.4% | 2.85% | 13.5% | 5.61% | -6.9% | 11.7% | 12.4% | 7.53% | 21% | -8.57%
CCN1CCCN(C(=O)c2cnc(OC(C)C)c(Cl)c2)CC1 | -2.83% | -8.22% | 9.83% | -2.64% | -15.9% | -1.2% | 3.68% | 6.45% | 1.04% | -30.9% | 1.65%
CC(C)c1noc(C(C)N2CCN(Cc3ccco3)CC2)n1 (configuration not stated) | -1.82% | -7.89% | -0.515% | 3.05% | 7.19% | -3.24% | 2.45% | -1.85% | 1.48% | 1.24% | 0.33%
CCc1nc(C2CCCN2Cc2nc(CCOC)no2)no1 (configuration not stated) | -3.77% | 10.4% | -0.579% | 7.16% | 6.59% | -5.52% | 3.49% | -6.27% | 3.23% | 11.1% | -7.19%
COCc1cc(NCCc2ccc(F)cc2)n2nccc2n1 | -5.32% | 0% | 14.1% | -6.47% | -0.196% | -2.27% | -0.887% | -6.7% | 1.07% | 5% | -5.83%
Cc1cc(=O)n(CC(=O)Nc2ccc(C(N)=O)cc2)nc1C | -0.496% | 0% | -2.6% | 15.7% | 3.67% | 0.952% | 11.6% | 4.44% | 1.59% | 9.76% | -0.0727%
CC(C)C(NC(=O)NCC1(CO)CC1)c1nnc2n1CCC2 (configuration not stated) | -7.18% | 13.5% | 2.82% | 15.2% | 2.54% | 4.58% | 11.2% | 10.4% | 7.92% | 11% | -9.98%
Cc1noc(C)c1C(=O)NCC(O)c1ccc(F)cc1F (configuration not stated) | -3.08% | 0% | -4.32% | -2.42% | -3.06% | 1.66% | 3.05% | 10.6% | -3.96% | -6.1% | 10.4%
CC(C)NC(=O)c1ccc2c(c1)nc1n2CCN(c2ccccc2)C1 | -1.74% | -17.3% | 16.6% | 5.54% | -1.97% | -9.68% | 15.3% | -10.5% | 26.5% | 33.3% | -10.5%
Cc1nn(C)c(N2CCOCC2)c1CNCc1ccc(Cl)s1 | -3.24% | 10.4% | 2.59% | -1.94% | 2.06% | 1.9% | 9.62% | 11.3% | 11.4% | 25.9% | -8.79%
NC(=O)Cc1ccc(NC(=O)C2CCOCC2)cc1 | -3.03% | 10.8% | -5.71% | -1.1% | -7.52% | 2.03% | 11.5% | 19.3% | 5.94% | 15.8% | -1.7%
CC(C(=O)NCc1ccnc(Oc2ccc(F)cc2)c1)n1cncn1 (configuration not stated) | -3.42% | -54% | -1.15% | 7.66% | 3.86% | 4.29% | 9.31% | 0.85% | 4.76% | 14.6% | -1.39%
CC(C)Cc1cc(NC(=O)c2ccc(=O)[nH]n2)n(C)n1 | -8.11% | 18.2% | -1.51% | 12.1% | 3.75% | 2.85% | 4.73% | 0.756% | 8.74% | 24.4% | -11.8%
CC(C)c1ccc(C(C)NC(=O)N2CCC(n3cncn3)CC2)cc1 (configuration not stated) | -4.08% | 10.1% | -2.45% | 13.7% | -3.87% | 0% | 5.49% | 13.3% | 3.45% | 8.86% | -3.06%
